This passage reports growth results from PubChem BioAssay (NCI).

The panel holds about 83,000 compounds, 20% with a hit somewhere; the sample as a whole holds those more often.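 Testing used 96-well plates and a 48-hour single-concentration exposure. Example: -40 means 40% of the starting cells died.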 A number with no mark means an inactive call. The source made the active and inactive calls. How the source made its calls: active means growth percent below 10; inactive means the rest.

The assay relates to CCRF-CEM leukemia. Nature of the assay: NCI-60 one-dose screen, 48 h (100 = growth as untreated, 0 = no growth, -100 = all killed). Conditions: 10 µM.
For the compound `Cc1cc2c(-c3nc4ccccc4n3C)c(O)c(O)cc2c(O)c1-c1c(C)cc2c(-c3nc4ccccc4n3C)c(O)c(O)cc2c1O`, the growth is 20.5%. Regarding `COc1ccc2sc(-n3nc4nc5n(c(=O)c4c3N)-c3ccccc3Sc3ccccc3-5)nc2c1`, the growth is 68.1%. To `CC(=O)Nc1ccc(C(=O)/C=C/c2ccc(N(C)C)cc2)cc1` belongs 101%; to `CCCC(=O)NNc1[nH]c(-c2ccc(OC)cc2)cc1C(=O)OCC`, 5.87% (active). Under `C/C=C(/C)C(=O)OC1C=C(CO)C(=O)C(OC(=O)C(C)(O)C(C)Cl)C1C(C)C` (centres undefined) stands 1.18% (active). Under `CC([C@H]1CC=C2C3CCC4=C[C@@H](N(C)C)CC[C@]4(C)C3CC[C@@]21C)N(C)C` (some centres undefined) stands 43.4%; under `COc1ccc(/C=C2\SC(=O)N(Cc3cc(=O)oc4ccc(OC)cc34)C2=O)cc1`, 77.2%; under `CCCCCCCCCCCCCCCC[n+]1cccc(C#N)c1`, -26% (active). As to `COc1ccc2cnc(N)c(C#Cc3cc(C(=O)Nc4ccc(CN5CCN(C)CC5)c(C(F)(F)F)c4)cnc3C)c2c1`, the growth is 18.7%. To `CCCCCc1ccnc(CC(=O)c2ccc(OC)cc2)c1` belongs 87.8%; to `CCCCCCCCCCCCCCCCCC1=NCCN1CS(=O)(=O)O`, -5.55% (active). Under `COc1ccc(OC)c(Cn2cc3c(c2)-c2oncc2CC3)c1` stands 16%; under `CC1Cc2cc(F)ccc2-n2cccc21` (centres undefined), 111%; under `CC/C(=N\Nc1nc2ccccc2n1C)c1ccccn1`, 7.72% (active). Under `O=C(CN1C(=O)NC(c2ccccc2)(c2ccccc2)C1=O)c1ccc(N2CCCC2)cc1` stands 98.9%; under `COc1ccc(-c2nc(N)n(C(=S)Nc3ccccc3)n2)cc1`, 98.7%; under `Cc1sc(NC(=O)c2ccc(C(C)(C)C)cc2)c(C(=O)O)c1C`, 48.7%. On to `C#CCCCCCCC[C@@H]1OC(=O)[C@H]([C@@H](C)CC)NC(=O)[C@H]([C@@H](C)CC)NC(=O)CC(=O)[C@@H]1C`, for which the growth is 89.8%.

`CCOC1=C(Cl)C(=O)C(OCC)=C(Cl)C1=O`: the growth is 9.18% (active). Under `Cc1ccc(CC(=O)O)c(C)c1` stands 101%.

In the case of `O=C1C(=O)c2ccccc2C(O)=C1CCCc1ccc(Oc2ccccc2)cc1`, the growth is 32.1%. `CCOc1ccc2nc3ccc(Cl)cc3nc2c1`: the growth was -0.816% (active). Regarding `CC[n+]1c(C)ccc2cc(C)ccc21`, the growth is 98%.

With `COC(=O)/C(Br)=C/c1c[nH]c2ccc(Br)cc12`, the growth was 23.4%.

Consider `CC(=O)c1ccc2c(c1)c1ccccc1n2C`, for which the growth is 70.6%.

Consider `Cc1ccc([C@@H]2C[C@H](O)Cc3ccccc3N2)s1`, for which the growth was 105%. To `COC(=O)/C=C/c1cc(O)c2oc(-c3ccc(O)c(O)c3)c(C(=O)OC)c2c1` belongs 3.32% (active).

On to `CCc1c(C)c2ccc(OCC(=O)N=Nc3c(O)[nH]c4ccccc34)c(C)c2oc1=O`, for which the growth is 10.3%. With `CC1=C(C)C[C@]2(C(=O)O[C@H]3CCCC[C@@H]32)[S@](=O)C1`, the growth is 105%. For the compound `CCOC(=O)C1=NN(c2ccccc2)C2=NC(=O)/C(=C\c3cn(-c4ccccc4)nc3-c3cc4ccccc4o3)C(=O)N12`, the growth is 95.8%. Under `COc1cc2c(/C=C3\C(=O)Nc4ccc(Br)cc43)c(Cl)n(C)c2cc1C` stands -11.7% (active). Under `COc1cc2c(cc1OC)C(Cc1cc(OC)c(OC)cc1[N+](=O)[O-])=NCC2` stands 88.3%.

`COc1ccc(-c2nc(SCC(C)C)nc(Nc3ccc([N+](=O)[O-])cc3)c2C#N)cc1`: the growth was 78.1%. To `O=C(/C=C/c1c[nH]c2ccccc12)c1cc2ccccc2o1` belongs 36.3%. To `O=C(CBr)OCc1ccc([N+](=O)[O-])o1` belongs 74.1%.

For `C/C=C(/C)C(=O)OC1C=C(CO)C(=O)C(OC(=O)C2(C)OC2C)C1C(C)C` (centres undefined), the growth was 1.28% (active). To `O=C(Nc1ccc(Cl)c(Cl)c1)O/N=C\c1c(Cl)ccc([N+](=O)[O-])c1Cl` belongs -19.3% (active). Under `Oc1ccc(CN(Cc2ccc(C(F)(F)F)cc2)Cc2ccc(O)c3ncccc23)c2cccnc12` stands 8.17% (active); under `COc1cc(-c2nc(/C=C3/C(=O)Nc4ccccc43)c3ccccn23)cc(OC)c1OC`, 72.7%.
